The panel holds about 79,000 compounds, 15% with a hit somewhere; the sample as a whole holds those more often. The source made the active and inactive calls. Rule as the data show it: active = growth inhibition above about 70%; inactive = the rest.
Assays:
[1] = NCI Yeast Anticancer Drug Screen. Data for the rad52 strain (AID 147);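 also: 0% = growth of vehicle-treated control cultures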; conditions: S. cerevisiae rad52 mutant growth inhibition, stronger effect = higher value
Summary of the method: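 Here a repair-compromised yeast strain receives each compound; its growth is then quantified and normalised to vehicle-only controls.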

[2] = NCI Yeast Anticancer Drug Screen. Data for the wt1 strain (AID 149);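 also: 0% = growth of vehicle-treated wt1 cultures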; conditions: S. cerevisiae wt1 strain (SPY 50644) growth inhibition, stronger effect = higher value
Summary of the method: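 Measured: growth of wt1 yeast under compound versus vehicle treatment, reported as inhibition.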

[3] = NCI Yeast Anticancer Drug Screen. Data for the rad50EPP+ strain (AID 151);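 also: 0% = growth of vehicle-treated control cultures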; conditions: S. cerevisiae rad50 mutant strain, stronger effect = higher value
Summary of the method: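 Read-out is yeast growth inhibition relative to vehicle; cells used were the rad50EPP+ strain.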

[4] = NCI Yeast Anticancer Drug Screen. Data for the mgt1 strain (AID 153); conditions: S. cerevisiae mgt1 mutant growth inhibition, stronger effect = higher value
Summary of the method: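 Measured: inhibition of mgt1 yeast growth by compound, normalized to vehicle-treated cultures.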

[5] = NCI Yeast Anticancer Drug Screen. Data for the rad50 strain (AID 155);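 also: 0% = growth of vehicle-only cultures of the same strain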; conditions: S. cerevisiae rad50 strain growth inhibition, stronger effect = higher value
Summary of the method: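 Growth of the mutant yeast was measured after compound exposure and referenced to vehicle-treated cultures.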

[6] = NCI Yeast Anticancer Drug Screen. Data for the mec2-1 strain (AID 157); conditions: S. cerevisiae mec2-1 strain, stronger effect = higher value
Summary of the method: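 Using mec2-1 yeast: add compound, measure growth, express inhibition versus vehicle-treated cultures.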

[7] = NCI Yeast Anticancer Drug Screen. Data for the rad14 strain (AID 159);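 also: 0% = growth of vehicle-treated control cultures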; conditions: S. cerevisiae rad14 strain growth inhibition, stronger effect = higher value
Summary of the method: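 Here, inhibition of yeast growth was measured after compound exposure, using a strain with a genetic defect in DNA damage repair and vehicle-treated cultures as the reference.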

[8] = NCI Yeast Anticancer Drug Screen. Data for the sgs1 mgt1 strain (AID 161);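 also: 0% = growth of cultures given vehicle only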; conditions: S. cerevisiae sgs1 mgt1 strain, stronger effect = higher value
Summary of the method: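 Growth of a repair-deficient yeast mutant was monitored after compound treatment and expressed as inhibition relative to vehicle-treated cultures.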

[9] = NCI Yeast Anticancer Drug Screen. Data for the CLN2oe strain (AID 163);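 also: 0% = growth of vehicle-only control cultures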; conditions: S. cerevisiae CLN2oe strain, stronger effect = higher value
Summary of the method: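 Whole-cell yeast growth assay. A strain engineered for altered cell-cycle control received compound, and inhibition relative to vehicle-treated cultures was recorded.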

[10] = NCI Yeast Anticancer Drug Screen. Data for the cln2 rad14 strain (AID 165);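 also: 0% = growth equal to vehicle treated cultures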; conditions: S. cerevisiae cln2 rad14 strain, stronger effect = higher value
Summary of the method: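 Yeast strain cln2 rad14, bearing defects in cell cycle control and DNA repair, serves as the test system; values reflect growth inhibition compared with vehicle.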

[11] = NCI Yeast Anticancer Drug Screen. Data for the bub3 strain (AID 167); conditions: S. cerevisiae bub3 mutant strain, stronger effect = higher value
Summary of the method: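 Whole-cell yeast assay. The mutant strain was incubated with compounds, and growth inhibition was determined by comparison with vehicle-treated cells.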

[12] = NCI Yeast Anticancer Drug Screen. Data for the wt2 strain (AID 169);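 also: 0% = growth of vehicle-treated yeast cultures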; conditions: S. cerevisiae wt2 strain growth inhibition, stronger effect = higher value
Summary of the method: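 Treated yeast vs. vehicle-treated yeast: growth inhibition determined.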

[13] = NCI Yeast Anticancer Drug Screen. Data for the mlh1 strain (AID 171);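 also: 0% = growth of vehicle-treated control cultures of the same strain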; conditions: S. cerevisiae mlh1 strain growth inhibition, stronger effect = higher value
Summary of the method: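 A yeast strain with a defined genetic lesion serves as the test organism. Cultures receive compound or vehicle, and growth is measured.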

[14] = NCI Yeast Anticancer Drug Screen. Data for the sgs1 strain (AID 173);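 also: 0% = growth of vehicle-only control cultures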; conditions: S. cerevisiae sgs1 mutant, stronger effect = higher value
Summary of the method: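 A genetically defined yeast mutant is incubated with the test compound, and its growth is compared to that of the same strain given vehicle.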

[15] = NCI Yeast Anticancer Drug Screen. Data for the mlh1 rad18 strain (AID 175); conditions: S. cerevisiae mlh1 rad18 strain growth inhibition, stronger effect = higher value
Summary of the method: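 Steps: expose repair-defective yeast to compound; measure growth; express inhibition against vehicle-treated controls.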

[16] = NCI Yeast Anticancer Drug Screen. Data for the rad18 strain (AID 177); conditions: S. cerevisiae rad18 mutant growth inhibition, stronger effect = higher value
Summary of the method: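 Measured value is growth inhibition of a yeast strain bearing a DNA repair alteration, referenced to vehicle-treated cells.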

[17] = at 5.0 µM (retest, dose inferred, filed as 0.5)
[18] = at 50.0 µM (retest, dose inferred, filed as 5.0)

Measured: growth inhibition

Cc1cccc2c(NCCCN(C)C)c3c([N+](=O)[O-])ccc(C)c3nc12
active: [1]; at 1.2 µM 76% | [1]; at 3.7 µM 91% | [1]; at 11.0 µM 94% | [1]; at 33.0 µM 97% | [1]; at 100.0 µM 97% | [2]; at 33.0 µM 95% | [2]; at 100.0 µM 97% | [3]; at 11.0 µM 85% | [3]; at 33.0 µM 94% | [3]; at 100.0 µM 95% | [4]; at 33.0 µM 98% | [4]; at 100.0 µM 98% | [5]; at 3.7 µM 79% | [5]; at 11.0 µM 92% | [5]; at 33.0 µM 94% | [5]; [18] 78% | [5]; at 50.0 µM 97.8% | [5]; at 100.0 µM 96% | [6]; at 11.0 µM 96% | [6]; at 33.0 µM 98% | [6]; at 50.0 µM 96.9% | [6]; at 100.0 µM 98% | [7]; at 1.2 µM 98% | [7]; at 3.7 µM 98% | [7]; at 11.0 µM 99% | [7]; at 33.0 µM 99% | [7]; at 100.0 µM 98% | [8]; at 50.0 µM 96.8% | [9]; at 33.0 µM 88% | [9]; at 100.0 µM 96% | [10]; [18] 95% | [10]; at 50.0 µM 91% | [11]; at 33.0 µM 90% | [11]; [18] 97% | [11]; at 50.0 µM 72.2% | [11]; at 100.0 µM 96% | [12]; at 33.0 µM 95% | [12]; at 100.0 µM 97% | [13]; at 33.0 µM 97% | [13]; at 100.0 µM 98% | [14]; at 1.2 µM 85% | [14]; at 3.7 µM 92% | [14]; at 11.0 µM 95% | [14]; at 33.0 µM 98% | [14]; at 100.0 µM 98% | [15]; at 50.0 µM 97.1% | [16]; at 1.2 µM 96% | [16]; at 3.7 µM 96% | [16]; at 11.0 µM 96% | [16]; at 33.0 µM 96% | [16]; at 100.0 µM 96%
inactive: [2]; at 1.2 µM 5% | [2]; at 3.7 µM 13% | [2]; at 11.0 µM 39% | [3]; at 1.2 µM 29% | [3]; at 3.7 µM 55% | [4]; at 1.2 µM 8% | [4]; at 3.7 µM 20% | [4]; at 11.0 µM 69% | [5]; at 1.2 µM 54% | [5]; [17] 1% | [6]; at 1.2 µM 22% | [6]; at 3.7 µM 61% | [6]; [17] -2% | [6]; [18] 11% | [8]; [17] 12% | [8]; [18] 46% | [9]; at 1.2 µM -2% | [9]; at 3.7 µM 9% | [9]; at 11.0 µM 41% | [10]; [17] 49% | [11]; at 1.2 µM -8% | [11]; at 3.7 µM -6% | [11]; [17] -24% | [11]; at 11.0 µM 16% | [12]; at 1.2 µM 4% | [12]; at 3.7 µM 15% | [12]; at 11.0 µM 49% | [13]; at 1.2 µM 8% | [13]; at 3.7 µM 18% | [13]; at 11.0 µM 63% | [15]; [17] 12% | [15]; [18] 61%

CC1=CC(C)(C)SC(SSSC2=NC(C)=CC(C)(C)S2)=N1
active: [1]; at 100.0 µM 78% | [4]; at 100.0 µM 89% | [7]; at 100.0 µM 90% | [12]; at 100.0 µM 85% | [13]; at 100.0 µM 88% | [14]; at 100.0 µM 89% | [16]; at 100.0 µM 88%
inactive: [1]; at 1.2 µM -3% | [1]; at 3.7 µM -3% | [1]; at 11.0 µM 0% | [1]; at 33.0 µM 7% | [2]; at 1.2 µM -3% | [2]; at 3.7 µM -2% | [2]; at 11.0 µM 0% | [2]; at 33.0 µM 7% | [2]; at 100.0 µM 39% | [3]; at 1.2 µM -1% | [3]; at 3.7 µM -1% | [3]; at 11.0 µM 0% | [3]; at 33.0 µM 2% | [3]; at 100.0 µM 31% | [4]; at 1.2 µM -8% | [4]; at 3.7 µM 1% | [4]; at 11.0 µM 3% | [4]; at 33.0 µM 7% | [5]; at 1.2 µM -17% | [5]; at 3.7 µM -4% | [5]; [17] -6% | [5]; at 11.0 µM -4% | [5]; at 33.0 µM 1% | [5]; [18] 48% | [5]; at 50.0 µM 15.6% | [5]; at 100.0 µM 65% | [6]; at 1.2 µM -2% | [6]; at 3.7 µM -4% | [6]; [17] 0% | [6]; at 11.0 µM 0% | [6]; at 33.0 µM 8% | [6]; [18] 15% | [6]; at 50.0 µM 10.7% | [6]; at 100.0 µM 42% | [7]; at 1.2 µM -6% | [7]; at 3.7 µM -5% | [7]; at 11.0 µM -3% | [7]; at 33.0 µM 8% | [8]; [17] -10% | [8]; [18] 61% | [8]; at 50.0 µM 39.2% | [9]; at 1.2 µM -10% | [9]; at 3.7 µM -17% | [9]; at 11.0 µM -14% | [9]; at 33.0 µM -13% | [9]; at 100.0 µM 13% | [10]; [17] -9% | [10]; [18] 6% | [10]; at 50.0 µM 2.9% | [11]; at 1.2 µM -2% | [11]; at 3.7 µM -2% | [11]; [17] -1% | [11]; at 11.0 µM 1% | [11]; at 33.0 µM 1% | [11]; [18] 24% | [11]; at 50.0 µM -3.25% | [11]; at 100.0 µM 56% | [12]; at 1.2 µM -5% | [12]; at 3.7 µM -6% | [12]; at 11.0 µM -4% | [12]; at 33.0 µM 4% | [13]; at 1.2 µM -5% | [13]; at 3.7 µM -4% | [13]; at 11.0 µM 0% | [13]; at 33.0 µM 11% | [14]; at 1.2 µM -4% | [14]; at 3.7 µM -2% | [14]; at 11.0 µM 0% | [14]; at 33.0 µM 14% | [15]; [17] -4% | [15]; [18] 42% | [15]; at 50.0 µM 29.8% | [16]; at 1.2 µM -4% | [16]; at 3.7 µM 0% | [16]; at 11.0 µM 7% | [16]; at 33.0 µM 23%
